Here are results for 40 compounds from PubChem BioAssay (NCATS).

Molecules are shown by their SMILES. Results filed as inconclusive are left out. Activity calls are given as the source filed them. Calls come from the whole dose curve.

Peroxisome proliferator-activated receptor delta (Homo sapiens), sequence (Q03181 whole entry, looked up): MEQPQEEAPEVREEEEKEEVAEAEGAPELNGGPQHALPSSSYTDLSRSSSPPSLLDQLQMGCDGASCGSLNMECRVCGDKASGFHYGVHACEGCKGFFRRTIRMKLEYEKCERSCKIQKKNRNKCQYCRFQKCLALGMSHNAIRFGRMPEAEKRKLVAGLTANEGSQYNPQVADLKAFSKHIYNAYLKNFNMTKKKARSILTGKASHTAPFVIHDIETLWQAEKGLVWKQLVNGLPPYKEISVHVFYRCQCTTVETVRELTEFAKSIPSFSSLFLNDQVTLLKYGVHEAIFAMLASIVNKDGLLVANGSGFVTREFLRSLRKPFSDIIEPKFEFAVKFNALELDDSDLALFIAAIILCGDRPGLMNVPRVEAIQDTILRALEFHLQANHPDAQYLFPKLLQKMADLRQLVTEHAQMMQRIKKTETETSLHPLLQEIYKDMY

For the assay, the target named is Peroxisome proliferator-activated receptor delta (Homo sapiens) (UniProt Q03181). Put plainly: qHTS assay for small molecule agonists of peroxisome proliferator-activated receptor delta signaling (AID 588534). As to conditions: HEK293T PPARdelta-UAS-bla, beta-lactamase ratio, 18 h; series mostly up to 76.7 µM. The text has this:
NIH Chemical Genomics Center [NCGC] U.S. Environmental Protection Agency [EPA] National Institutes of Environmental Health Sciences [NIEHS] National Toxicology Program [NTP] NCGC Assay Overview The Peroxisome proliferator-activated receptors (PPARs) are lipid-activated transcription factors of the nuclear receptor superfamily with three distinct subtypes namely PPAR alpha, PPAR delta (also called PPAR beta) and PPAR gamma. All these subtypes heterodimerizes with Retinoid X receptor (RXR) and have different physiological functions. […] This role of PPAR delta implicates the potential use of its ligands in the treatment of metabolic disorders.
Compounds were screened in a titration series in 1536-well format. […] Concentration-response titration points for each compound were fitted to the Hill equation yielding concentrations of half-maximal stimulation (EC50) and maximal response (efficacy) values. qHTS protocol for PPAR-delta beta-lactamase assay in agonist mode [Step] [Parameter] [Value] [Description] 1. Reagent; 6 uL; 4000 cells/well 2. Incubation; 37 C for 5 hrs 3. Compounds; 23 nL; 0.59 nM to 92 uM 4. […] Incubation; 37 C for 18 hrs 6. Detection reagent; 1 uL of CCF4-dye 7. Incubation; RT for 2 hrs 8. Detection; Fluorescence; Envision plate reader
As for `CC(=O)[C@@]1(O)CC[C@H]2[C@@H]3CCC4=CC(=O)CC[C@]4(C)[C@H]3CC[C@@]21C`, the result was inactive.
Turning to `CCCCCC(N)=O`, the outcome was inactive.
As for `CCCCCCCCC(=O)NCc1ccc(O)c(OC)c1`, the result was inactive.
Turning to `CN(C)C(=S)SC(=S)N(C)C`, the outcome was inactive.
Turning to `CCC(=O)O[C@H]1CC[C@H]2[C@@H]3CCC4=CC(=O)CC[C@]4(C)[C@H]3CC[C@]12C`, the outcome was inactive.
Regarding `O=c1n(Cl)c(=O)n(Cl)c(=O)n1Cl`, the result was inactive.
Then `O=C1c2cccc(O)c2C(=O)c2c(O)cccc21`, with “inactive”.
Consider `C/C=C/c1ccc(O)c(OC)c1`, for which the result was inactive.
To `COc1cccc2c1C(=O)c1c(O)c3c(c(O)c1C2=O)C[C@@](O)(C(C)=O)C[C@@H]3O[C@H]1C[C@H](N)[C@H](O)[C@H](C)O1` belongs “inactive”; to `CC1(C)[C@@H]2CC[C@@]1(C)C(=O)C2`, “inactive”; to `CNC(=O)Oc1ccc2c(c1)[C@]1(C)CCN(C)[C@@H]1N2C`, “inactive”.
Take `CNC(=O)Oc1cccc2ccccc12`: the outcome was inactive.
Then `Oc1ccc(Cl)cc1Cc1cc(Cl)ccc1O`, with “inactive”; and `CCCCCCCCCCCC[N+](C)(C)Cc1ccccc1`, with “inactive”; and `COP(=O)(OC)OC=C(Cl)Cl`, with “inactive”.
Consider `NCCNc1cccc2ccccc12`, for which the outcome was inactive.
As to `O=C1C(c2[nH]c3ccccc3c2O)=Nc2ccccc21`, the outcome was inactive.
For `COCC(=O)N(c1c(C)cccc1C)C(C)C(=O)OC` (stereo not given), the outcome was inactive.
To `NS(=O)(=O)c1cc(C(=O)O)c(NCc2ccco2)cc1Cl` belongs “inactive”; to `C=CCOC(Cn1ccnc1)c1ccc(Cl)cc1Cl` (stereo not given), “inactive”.
Consider `C[C@]12CCC(=O)C=C1CC[C@@H]1[C@@H]2C(=O)C[C@@]2(C)[C@H]1CC[C@]2(O)C(=O)CO`, for which the outcome was inactive.
`c1ccc2[nH]c(-c3cscn3)nc2c1`: the result was inactive.
Take `CC(O)COc1ccccc1` (stereo not given): the outcome was inactive.
`Cn1cnc2c1c(=O)[nH]c(=O)n2C`: the result was inactive.
As for `CCCCCCCCCCCC[N+](C)(C)CCOc1ccccc1`, the result was inactive.
Then `C=C[C@@]1(C)CC(=O)[C@]2(O)[C@@]3(C)[C@@H](O)CCC(C)(C)[C@@H]3[C@H](O)[C@H](OC(C)=O)[C@@]2(C)O1`, with “inactive”.
Consider `CC(=O)OC/C=C(C)/C=C/C=C(C)/C=C/C1=C(C)CCCC1(C)C`, for which the result was inactive.
Regarding `CCOc1ccccc1C(N)=O`, the outcome was inactive.
As for `O=C(CCl)c1ccc(Cl)cc1Cl`, the result was inactive.
Then `CCCCC(CC)COC(=O)C(C#N)=C(c1ccccc1)c1ccccc1` (stereo not given), with “inactive”.
Then `COP(=O)(OC)C(O)C(Cl)(Cl)Cl` (stereo not given), with “inactive”.
As to `Cc1ccc(O)cc1`, the outcome was inactive.
Turning to `Nc1ccc(S(=O)(=O)Nc2nccs2)cc1`, the outcome was inactive.
Turning to `C[C@@H]1C[C@@H]([C@H](O)CC2CC(=O)NC(=O)C2)C(=O)[C@@H](C)C1`, the result was inactive.
Then `C[C@]12CCC(=O)C=C1CC[C@@H]1[C@@H]2[C@@H](O)C[C@@]2(C)[C@H]1CC[C@]2(O)C(=O)CO`, with “inactive”.
For the compound `CCCCCCCC/C=C\CCCCCCCCN`, the outcome was inactive.
As to `CCOC(=O)C(C)(C)Oc1ccc(Cl)cc1`, the result was inactive.
As to `C#C[C@]1(O)CC[C@H]2[C@@H]3CCc4cc(O)ccc4[C@H]3CC[C@@]21C`, the outcome was inactive.
For `CN(C)C(=S)SSC(=S)N(C)C`, the result was inactive.
Consider `COc1ccc(C(Cl)=C(c2ccc(OC)cc2)c2ccc(OC)cc2)cc1`, for which the outcome was inactive.
